Screening data as filed in PubChem.
PINK1 modulator: A Quantitative High throughput Screen to Identify Chemical Modulators of PINK1 Expression; PINK1 immunofluorescence, high-content cytometry, 24 h; Potency, µM (series often up to 76.6 µM), for the others: at the top dose activation (PINK1 increase), usual class: activators; 410,000 tested, 0.2% active; active = well fitted activation curve with a large enough effect; inconclusive = small, poorly fitted or top-dose-only effect; cell line not stated here; also: % of control where 0% means no effect; nearly all actives have a fitted effect of over 65% in size
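Stable cell line, 250 cells/well, 12 h attachment; compounds pinned at 5 concentrations, 24 h; CCCP control. Fixed with nuclear dye, primary antibodies 12 h at 10 degrees C, secondary plus cell stain; laser-scanning cytometer read.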
SW480 rereplic: A quantitative high throughput screen for small molecules that induce DNA re-replication in SW480 colon adenocarcinoma cells; SW480 DNA re-replication, Hoechst DNA content imaging, 48 h; Potency, µM (titrated, usually from 46.1 µM), inactives show at the highest dose re-replication activation, usual class: activators; 340,000 tested, 1.8% active; also: % of control where 0% means no effect; nearly all actives have a fitted effect of over 55% in size
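Image-based DNA-content assay: after two days of treatment, nuclei were labelled with the DNA dye Hoechst and imaged, and hits were compounds raising the count of nuclei showing high fluorescence intensity.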
MCF10A rereplic: A quantitative high throughput screen for small molecules that induce DNA re-replication in MCF 10a normal breast cells | MCF 10A DNA re-replication, Hoechst nuclear intensity, 48 h | Potency, µM (series often up to 46.1 µM), for the others: at the top dose activity, positive = re-replication, usual class: activators | 350,000 tested, 2.9% active | AID 624296, 2012; also: % of control where 0% means no effect; nearly all actives have a fitted effect of over 50% in size
KB-V1 MDR tox: qHTS assay for MDR1-selective chemotherapeutics: Primary screen using the drug-selected MDR subline cells KB-V1; Potency, µM (doses to about 46.1 µM), usual class: cytotoxic; 400,000 tested, 3.4% active; KB-V1 MDR cells viability, CellTiter-Glo, 72 h; also: % is scaled to controls: 0 for no effect and ±100 for the full control effect; nearly all actives have a fitted effect of over 60% in size
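Cytotoxicity toward P-gp-expressing KB-V1 cells was determined as loss of CellTiter-Glo luminescence after 72 h at 37 degrees C. Compounds were tested in quantitative HTS format across a concentration range, with curves fitted to normalized data.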
KB-3-1 cytotox: qHTS assay for MDR1-selective chemotherapeutics: Primary screen using the parental adenocarcinoma cell KB-3-1; 400,000 tested, 1.4% active; AID 1347075, 2019; KB-3-1 viability, CellTiter-Glo ATP luminescence, 72 h; Potency, µM (highest dose often 46.1 µM), most hits filed as cytotoxic; also: % is scaled to controls: 0 for no effect and ±100 for the full control effect; nearly all actives have a fitted effect of over 60% in size
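Cytotoxicity measured as CellTiter-Glo luminescence after 72 h at 37 C. Compound titrations were pinned onto drug-naive KB-3-1 parental adenocarcinoma cells grown in DMEM with 10% FBS, and normalized data fitted to concentration-response curves.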
ALOX12 inh: Primary qHTS assay for inhibitors of human arachidonate 12S-lipoxygenase (ALOX12): Round 2 | Polyunsaturated fatty acid lipoxygenase ALOX12 (Homo sapiens), P18054 | purified 12hLO, xylenol orange hydroperoxide absorbance | Potency, µM (highest dose often 108 µM), for inactives: top-dose activity change, negative = inhibition, hits mostly inhibitors | 580,000 tested, 1.1% active | AID 1671190, 2021; also: % is scaled to controls: 0 for no effect and ±100 for the full control effect
Target sequence (P18054 whole entry, looked up): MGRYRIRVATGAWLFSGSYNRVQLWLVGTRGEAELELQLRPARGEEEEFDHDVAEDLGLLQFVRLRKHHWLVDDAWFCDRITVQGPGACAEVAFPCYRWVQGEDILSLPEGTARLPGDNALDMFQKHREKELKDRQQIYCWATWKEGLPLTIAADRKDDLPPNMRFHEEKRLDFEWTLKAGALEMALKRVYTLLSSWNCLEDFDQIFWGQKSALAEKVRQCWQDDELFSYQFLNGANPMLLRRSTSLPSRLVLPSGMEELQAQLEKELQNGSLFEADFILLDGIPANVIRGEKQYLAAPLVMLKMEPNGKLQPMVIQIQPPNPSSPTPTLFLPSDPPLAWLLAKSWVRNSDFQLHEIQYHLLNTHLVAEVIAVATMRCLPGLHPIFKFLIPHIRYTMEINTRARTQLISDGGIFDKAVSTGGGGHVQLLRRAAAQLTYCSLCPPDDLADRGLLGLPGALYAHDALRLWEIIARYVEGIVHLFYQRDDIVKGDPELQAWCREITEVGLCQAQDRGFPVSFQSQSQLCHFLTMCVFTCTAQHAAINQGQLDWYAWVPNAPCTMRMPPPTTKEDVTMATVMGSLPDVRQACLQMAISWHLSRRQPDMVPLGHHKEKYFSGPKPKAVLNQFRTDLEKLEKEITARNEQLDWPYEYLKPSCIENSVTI
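Purified human 12hLO at 150 nM in 25 mM Hepes, 0.01% Triton X-100, pH 7.0, preincubated 15 min at room temperature with compound. Reaction started with 40 uM arachidonic acid, 30 min at room temperature. Hydroperoxide measured by Fe-xylenol orange, 573/405 nm absorbance ratio.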
Starred values were filed as active, the others as inactive; i = inactive; ? = inconclusive; . = no result given; [ ] = remark or other dose. Most compounds without a hit are left out; they make up all but 5.8% or so of the library. Unless noted, calls follow the shape of the dose curve; as a rule, active = well fitted curve in the direction sought with a large enough effect; inconclusive = small, poorly fitted or top-dose-only effect, or another doubt; inactive = no such curve, though single readings can be large; an effect the other way counts as inactive or inconclusive. Potency is read from the fitted curve at half-maximal effect.

SMILES	PINK1 modulator	SW480 rereplic	MCF10A rereplic	KB-V1 MDR tox	KB-3-1 cytotox	ALOX12 inh
O=C(c1ccco1)N1CCN(C(=O)C(Sc2ccccc2)c2ccccc2)CC1 (stereo unspecified)	-2.1%[38.3 µM]	-4.4%	?	20.6µM*	?	-19.1%
COc1ccc(CC(=O)Nc2sc3c(c2C(N)=O)CCCC3)cc1	9.3%	-2.0%	?	?	i	0.9%
COCc1cc(=O)[nH]c(SCCS(=O)(=O)c2ccc(Cl)cc2Cl)n1	-3.1%	15.9%	16.4µM*	?	?	-96.6%
COc1ccc(-c2nc(C(=O)N3CCOCC3)nn2-c2ccccc2Cl)cc1	.	.	.	.	.	-11.0%
COc1ccccc1CCN1CCCC(CN(C)Cc2ccc(OCCO)cc2)C1 (stereo unspecified)	-0.5%	?	20.6µM*	i	i	-5.9%
CCOC(=O)C1CCC(CNC(=O)N2CCCC2c2ccc(C)cc2)CC1 (stereo unspecified)	.	.	.	.	.	-0.3%
Cc1ccc2nc(-c3ccccc3)cc(C(=O)N(C)CC(=O)Nc3ccccc3Br)c2c1	-0.4%	-464.3%	?	20.6µM*	?	-1.9%
CC(=O)Nc1cccc(C(=O)/C=C/c2ccc(Br)cc2)c1	-1.2%	20.6µM*	5.8µM*	?	i	-4.7%
CCCCOc1ccc2cc(C(=O)N3CCC(C(N)=O)CC3)[nH]c2c1	.	.	.	.	.	11.7%
COc1ccc(CC2S/C(=N/N=C/c3ccccc3O)NC2=O)cc1 (stereo unspecified)	14.4%	2.91µM*	23.1µM*	i	?	13.6%
CC1=NOC(=O)/C1=C\c1ccc(-c2ccc(Br)cc2)o1	-1.1%	?	?	i	?	44.7µM*
N#CCC(=O)Nc1ccc(C(=O)NNC(=S)NC2CCCCC2)cc1	-0.2%	11.4%	0.7%	i	i	-5.7%
COc1ccccc1CNC(=O)N1CCN(Cc2ccc(Br)s2)CC1	.	.	.	.	.	-13.0%
COc1ccccc1-n1cnc2cc(NCc3cccs3)ccc21	-0.9%	2.06µM*	1.46µM*	?	1.16µM*	-15.7%
CC1=C(C(=O)OC(C)(C)C)C(c2cccc3ccccc23)NC(=S)N1 (stereo unspecified)	.	.	.	.	.	50.6%
Cc1cccn2c(=O)c3cc(C(=O)NCC4CCCO4)c(=N)n(C4CCCCC4)c3nc12 (stereo unspecified)	1.4%	18.4µM*	18.4µM*	i	i	?
O=C(CSc1nnc(Nc2cccc(F)c2)s1)Nc1ccnn1C1CCCC1	.	.	.	.	.	-9.6%
CN(Cc1ccccc1)C(=O)COc1ccc(Br)cc1Cl	0.5%	18.3%	-8.9%	i	i	-12.5%
Cc1nn(C)c(Cl)c1S(=O)(=O)N1CCC(CO)(CCc2ccccc2)CC1	1.0%	-5.7%	16.5%	23.1µM*	?	7.2%
COCCNC(=S)N/N=C(\C)c1ccc2cc(OC)ccc2c1	2.2%	?	?	i	?	35.5µM*
C/C(=N\NC(=S)NC(C)C)c1ccc(Cl)s1	5.7%	?	?	?	i	44.7µM*
CCOc1ccc(NC(=O)CCC2CCN(c3cc(NC4CC4)ncn3)CC2)cc1	.	.	.	.	.	24.6%
O=C(NCc1ccccc1)c1nc(-c2ccc(Cl)cc2)n2c1CCCCC2	5.8%	.	.	?	i	-45.3%
CCN(Cc1cccs1)C(=O)Cc1c[nH]c2ccccc12	.	.	.	.	.	7.2%
